Tested on: RIVA
Assay: growth inhibition by drug alone (1 - RLU/untreated control) (fraction); higher = stronger inhibition
Settings: 177Lu-lilotomab satetraxetan 0 ug/ml
Protocol: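 RIVA (RI-1) ABC-DLBCL cells were pretreated or not for 18 h with 0.5 ug/ml 177Lu-lilotomab satetraxetan (600 MBq/mg), washed and seeded (3000 cells/well) on 384-well plates pre-printed with the Selleck Cambridge Cancer Compound library. Viability was read by RealTime-Glo luminescence on days 3-6 after seeding. Effect = 1 - RLU/mean RLU of the 48 untreated no-drug control wells per plate; Bliss score = (M-E)/(1-Fa).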

Structure (SMILES) | growth inhibition by drug alone (10 nM, time (day): 3) | growth inhibition by drug alone (10 nM, time (day): 4) | growth inhibition by drug alone (10 nM, time (day): 5) | growth inhibition by drug alone (10 nM, time (day): 6) | growth inhibition by drug alone (100 nM, time (day): 3) | growth inhibition by drug alone (100 nM, time (day): 4) | growth inhibition by drug alone (100 nM, time (day): 5) | growth inhibition by drug alone (100 nM, time (day): 6)
C[C@]12CCC(=O)C(O)=C1CC[C@@H]1[C@@H]2CC[C@]2(C)C(=O)CC[C@@H]12 [Formestane] | -0.227 | -0.249 | -0.286 | -0.391 | -0.322 | -0.306 | -0.36 | -0.445
Cc1cc2c(C(C)C)c(O)c(O)c(C=O)c2c(O)c1-c1c(C)cc2c(C(C)C)c(O)c(O)c(C=O)c2c1O [Gossypol] | -0.235 | -0.278 | -0.288 | -0.349 | -0.0878 | -0.143 | -0.172 | -0.216
CC(C)[C@]12O[C@H]1[C@@H]1O[C@]13[C@]1(O[C@H]1C[C@H]1C4=C(CC[C@@]13C)C(=O)OC4)[C@@H]2O [Triptolide] | 0.376 | 0.671 | 0.753 | 0.792 | 0.907 | 0.934 | 0.957 | 0.967
Cn1cc(C2=C(c3cn(C4CCN(Cc5ccccn5)CC4)c4ccccc34)C(=O)NC2=O)c2ccccc21 | -0.161 | -0.222 | -0.236 | -0.302 | -0.273 | -0.319 | -0.329 | -0.414
CC[C@@H](C(=O)[C@@H](C)[C@@H](O)[C@H](C)[C@@H]1O[C@@H]([C@@H](CC)C(=O)O)CC[C@@H]1C)[C@H]1O[C@]2(C=C[C@@H](O)[C@]3(CC[C@@](C)([C@H]4CC[C@](O)(CC)[C@H](C)O4)O3)O2)[C@H](C)C[C@@H]1C [Salinomycin (Procoxacin)] | 0.136 | 0.0825 | -0.0184 | -0.226 | 0.144 | 0.126 | 0.0706 | -0.0392
